In PubChem BioAssay AID828 (The Scripps Research Institute Molecular Screening Center, 2007):
The whole screen tested about 140,000 compounds, of which about 550 (0.39%) were called active. No stated cut-off is given here; in the data, active means inhibition above about 27%; inactive means the rest. The sample as a whole holds a higher share of actives than the screen did.

biological target: Galanin receptor type 2 (Homo sapiens) (UniProt O43603); experiment: blockers of human galanin receptor 2 – cell-based, primary screen (AID 828); conditions: GALR2-expressing cells, antagonist mode; at 4 µM; stronger effect = higher value;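 further: cells stimulated with galanin 1-16 at roughly its EC80; 0% = agonist challenge control and 100% = basal control without agonist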
Sequence (O43603 whole entry, looked up): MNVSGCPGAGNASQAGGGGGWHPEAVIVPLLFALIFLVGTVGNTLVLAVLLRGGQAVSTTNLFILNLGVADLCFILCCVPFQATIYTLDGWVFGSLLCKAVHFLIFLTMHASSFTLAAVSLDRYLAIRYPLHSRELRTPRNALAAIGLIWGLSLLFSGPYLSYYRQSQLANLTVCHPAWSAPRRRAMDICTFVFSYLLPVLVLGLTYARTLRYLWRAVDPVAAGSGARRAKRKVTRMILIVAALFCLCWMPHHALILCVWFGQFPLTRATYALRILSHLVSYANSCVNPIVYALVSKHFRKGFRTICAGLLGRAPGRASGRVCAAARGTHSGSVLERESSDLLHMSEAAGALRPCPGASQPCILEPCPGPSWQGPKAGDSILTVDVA

inhibition, active:
Cn1c(-c2ccco2)nc2cc3ccccc3cc21 29.7%
O=C(/C=C/Sc1ncn[nH]1)c1ccc(Cl)cc1 36.3%
COc1ccc(/C=C/C(=O)Nc2ccc(C34CC5CC(CC(O)(C5)C3)C4)cc2)cc1OC 27.3%
COC(=O)Cc1cc(=O)oc2c(C)c(O)ccc12 39.2%
CC(c1cccnc1)N(CCN(C)C)C(=O)Nc1ccc(Cl)c(Cl)c1 (centres undefined) 29.6%
Cc1nnnn1/C(=C\c1ccccc1)C(=O)OCC(=O)N1CC2(C)CC1CC(C)(C)C2 (centres undefined) 27.3%
O=C(CNC(=O)OCc1ccccc1)Oc1cc2oc(=O)cc(-c3ccccc3)c2cc1Cl 31.1%
CN(C)S(=O)(=O)c1cccc(NC(=O)COC(=O)C2(c3ccccc3F)CCCC2)c1 31.7%
COCC(C)NC(=O)c1ccc(Cl)c(Cl)c1 (centres undefined) 27.4%
COc1ccc(NC(=O)/C(Cl)=C(/Cl)S(=O)Cc2ccc(C)cc2)cn1 (centres undefined) 105%

inhibition, inactive:
Cc1ccc(C(=O)NC(=S)Nc2ccc3[nH]c(=O)[nH]c3c2)cc1C -6.84%
C/C(=N\Nc1ccc([N+](=O)[O-])cc1)c1ccc(-n2nncc2C(C)(C)C)cc1 -1.64%
CCC(CC)c1nnc(NC(=O)/C=C/c2ccco2)s1 8.13%
Cc1nc2ccccc2nc(C)c1=NOCc1ccc(Cl)cc1Cl 10.4%
COc1ccc(NC(=O)c2nc(-n3nc(C)cc3C)ccc2Cl)cc1Cl -4.22%
Cc1cc(Oc2ccc(Cl)cc2)nc(SCC(=O)c2ccccc2)n1 -1.42%
COC(=O)Cc1ccc(N(Cc2ccccc2F)S(=O)(=O)c2ccc(Br)cc2)cc1 -3.96%
N#Cc1ccccc1Sc1ccccc1C(=O)OCC(=O)NC1CCCCC1 -1.21%
Cc1ccc2nc(-c3cccnc3)c(NC3CCCC3)n2c1 21.2%
O=C(Cc1cccs1)Nc1cccc(-c2nc3ccccc3[nH]2)c1 12.3%
COc1ccccc1C(=O)N1CC2(C)CC1CC(C)(C)C2 (centres undefined) 1.39%
O=C(Nn1c(-c2ccccc2)nc2ccccc2c1=O)c1ccc([N+](=O)[O-])cc1 -0.78%
CC(=O)Nc1cc(C(=O)O)ccc1S(=O)(=O)c1ccc(Cl)cc1 4.42%
CC1CCc2sc(C(=O)N/N=C/C3CCCCC3)cc2C1 (centres undefined) -7.82%
NS(=O)(=O)c1ccc(NC(=O)COC(=O)C2(c3ccc(F)cc3)CCCC2)cc1 10.9%
CCOC(=O)Cc1csc(NC(=O)CSc2ccc(Br)cc2)n1 6.81%
CCc1ccc(C2C(C#N)=C(N)N(N(C)C)C3=C2C(=O)CCC3)s1 (centres undefined) -4.14%
O=C(NNC(=S)Nc1ccc(Br)cc1Cl)c1ccco1 1.63%
CC(C)/C=N/NC(=O)c1cc(Br)ccc1O 10.3%
Cc1cc(C)cc(OCC(=O)Nc2nc3ccc([N+](=O)[O-])cc3s2)c1 7.65%
COc1cc2c(cc1O)[C@H](Cc1ccc(Oc3cc(C[C@@H]4NCCc5cc(OC)c(O)cc54)ccc3O)cc1)NCC2 1.51%
CCN(C(=O)COC(=O)c1cc(NS(=O)(=O)c2ccc(Cl)c([N+](=O)[O-])c2)ccc1O)C1CCCCC1 -12.1%
COc1cc2c(cc1OC)C(=O)NCC(C)(C)O2 1.34%
CC(C)(C)NC(=O)COC(=O)c1cc(Br)ccc1Cl -2.97%
COc1ccc(NS(=O)(=O)c2ccc(NC(=O)c3ccc(N(C)S(C)(=O)=O)cc3)cc2)cc1 3.65%
Cc1cc(C)c[n+](-c2nc3ccccc3nc2[N-]S(=O)(=O)c2cccs2)c1 -5.36%
COc1ccccc1-c1nnc(NC(=O)c2cccc(N3C(=O)CCC3=O)c2)o1 -8.68%
CN1c2ccccc2-c2nc3ccccc3n2C1c1ccco1 (centres undefined) -6.2%
Cc1ccc(OCC(=O)OC(C)CN(C)Cc2ccccc2)cc1 (centres undefined) -4.66%
COc1cc(OC)cc(-c2nc3ccccc3c(=O)n2NC(=O)c2cccnc2Cl)c1 1.33%
CN(C)CCNC(CC(=O)Nc1ccc(Cl)c(Cl)c1)C(=O)O (centres undefined) -5.57%
CCCNC(=O)c1ccc(Cl)c(Cl)c1 10.1%
CCC1C=C(c2ccccc2)C=CN=C1N(CC)CC (centres undefined) 15%
COC(C(=O)Nc1ccc(S(=O)(=O)Nc2ccc(C)c(C)c2)cc1)c1ccccc1 (centres undefined) 0.51%
COC(=O)[C@H]1Cc2cnoc2C[C@]1(C)C(=O)O 13.5%
C=C1c2cc(CC)ccc2NC(=O)N1c1ccc(C)cc1 5.36%
COc1ccc(C(=O)Nc2sc(C)c(C)c2CN2CCOCC2)cc1 3.47%
Cc1ccc(S(=O)(=O)c2ccc(Oc3ccccc3)cc2)cc1 -10.2%
CNC(=O)c1ccsc1NC(=O)c1ccc(S(=O)(=O)N2CCOCC2)cc1 -4.99%
COc1cc(C(=O)NNC(=O)c2ccc(S(=O)(=O)N3CCCCC3)cc2)cc(OC)c1OC 9.59%
CC1CCCN(S(=O)(=O)c2ccc(N(C(=O)c3cnccn3)C(C(=O)NC3CCCCC3)c3cccs3)cc2)C1 (centres undefined) 8.87%
COc1ccc(/C=C(\C#N)C(=O)NCCCn2ccnc2)cc1 8.04%
CCCc1cc(=O)oc2c(C)c(O)c(CN3CCCCC3)cc12 -0.41%
CC(=O)Nc1ccc(S(=O)(=O)Nc2nc(-c3ccc(C(C)(C)C)cc3)cs2)cc1 -2.4%
COC(=O)COc1ccc2oc(=O)cc(C)c2c1 4.15%
CCCC/C(C)=N/NC(=O)NC1CCCCC1 1.57%
O=C(NNC1CC(=O)N(c2cccc(Cl)c2)C1=O)c1cccnc1 (centres undefined) -6.86%
Cc1cccc(-c2nc3ccccc3c(=O)n2NC(=O)Cc2ccc(Cl)cc2)c1 -8.75%
COC(=O)N/N=C/c1ccc(-c2ccc(Cl)c(Cl)c2)o1 -7.04%
CC(NC(=S)Nc1ccc(S(N)(=O)=O)cc1)c1ccc2c(c1)OCO2 (centres undefined) 4.43%
O=C(NCCc1ccccc1)C1CCN(S(=O)(=O)c2ccc(Br)s2)CC1 -2.64%
O=C(COc1ccccc1F)NNC(=O)c1ccc(N2CCCCC2)c([N+](=O)[O-])c1 -5.34%
Cc1ccc(NC(=O)Cn2nc(C)c3ccccc3c2=O)c(C)c1 8.82%
COc1ccc(NS(=O)(=O)c2cc(NC(=O)/C=C/c3cc(OC)c(OC)c(OC)c3)ccc2N2CCCCC2)cc1 5.85%
Fc1ccc2[nH]c3c(N4CCSCC4)ncnc3c2c1 22.8%
CN(C)c1ccc(C(CNC(=O)c2ccc(F)cc2)c2c[nH]c3ccccc23)cc1 (centres undefined) 5.85%
Cc1cc(C)cc(NS(=O)(=O)c2ccc(Oc3ncc(C(F)(F)F)cc3Cl)cc2)c1 -0.6%
CC(C)(C)OC(=O)N/N=C/c1ccc(C(=O)O)cc1 1.78%
O=C(Oc1ccc([N+](=O)[O-])cc1)c1ccc(Cl)c(S(=O)(=O)N2CCCCC2)c1 -9.96%
Cc1ccc(/C(N)=N/OC(=O)COc2ccc(Cl)c(C)c2)cc1 7.55%
Fc1ccc(N2N=C(c3cccs3)CC2c2ccco2)c(F)c1 (centres undefined) -13.2%
CCOC(=O)c1cc2c(=O)n3ccccc3nc2n(CC(C)C)c1=NC(=O)c1c(-c2c(F)cccc2Cl)noc1C -2.98%
COc1ccc(/C=N/Nc2ncnc3sc4c(c23)CCCC4)cc1O 0.22%
Cc1cc(Br)ccc1SCC(=O)OCC(=O)NCc1ccc2c(c1)OCO2 1.98%
CCc1cccc(C)c1NC(=O)COC(=O)Cc1ccsc1 5.66%
Cc1ccc(NC(=O)CSCC(=O)NC2CCCCC2)cc1 4.82%
CCOC(=O)NC(=O)CSc1nnc(SCCC(=O)O)s1 -4.2%
Cc1c(C(=O)Nc2cccc(-c3nnc4n3CCCCC4)c2)oc2ccccc12 -1.52%
Cc1ccc(NC(=S)NC(=O)/C=C/c2ccc(Cl)cc2)cc1 -8.1%
c1ccc(-c2[nH]ncc2-c2nc3ccccc3[nH]2)cc1 0.69%
CCCN(CCC)c1c([N+](=O)[O-])c(=O)oc2ccccc12 7.9%
CC(=O)N/C(=C/c1ccc(OC(F)F)cc1)C(=O)O -1.23%
Cc1ccc(NN=C2C(=O)OC(C)(C)OC2=O)c(C)c1 4.74%
C=CCNC(=O)COC(=O)c1ccccc1C(=O)N(C)C1CCCCC1 -14.8%
Cc1ccc(-c2nc(-c3cccnc3)sc2CC(=O)Nc2ccc(C)c(Cl)c2)cc1 8.6%
Cc1ccc(/C=N\n2c(-c3ccccc3)n[nH]c2=S)s1 5.78%
CSc1ccc(/C=N/NC(=O)c2cccc(Cl)c2)cc1 9.93%
COc1ccc(NC(=S)NCC2CCN(c3ccc(OC)cc3)C2)cc1 (centres undefined) -2.41%
COc1ccc(CNC(=O)CN(Cc2ccc(Cl)cc2)S(C)(=O)=O)cc1 -0.09%
Cc1ccc(NC(=O)NC(=O)N(C2CCCCC2)S(=O)(=O)c2ccccc2)cc1 1.91%
CC(=O)COc1ccc2c(-c3ccccc3)cc(=O)oc2c1 -10.7%
S=c1[nH]nc(-c2cccnc2)n1/N=C/C(Cl)=C\c1ccccc1 18%
COc1ccccc1OCCC(=O)OCC(=O)NCc1ccccc1 -7.36%
O=C(Cc1ccccc1)NNC1CC(=O)N(c2ccc(Br)cc2)C1=O (centres undefined) -17.6%
